GALK inhibitor: qHTS Assay for Inhibitors of Human Galactokinase (GALK). AID 1868, 2009. P51570. Potency, µM (titrated, usually from 57.5 µM), for the others: top-dose activity change, negative = inhibition, hits mostly inhibitors. Purified GALK, Kinase-Glo residual ATP luminescence. actives 0.007% (n = 270,000); note: potency is the fitted concentration of half-maximal effect; % is set by controls: 0 for no effect and ±100 for the full control effect
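Kinase-Glo Plus luminescence measured ATP left after a 1 h room-temperature reaction. The reaction used 5 nM GALK, 100 uM galactose and 35 uM ATP at pH 8.0 (20 mM HEPES, 5 mM MgCl2, 60 mM NaCl, 1 mM DTT, 0.01% BSA).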
PKM2 act: qHTS Assay for Activators of Human Muscle isoform 2 Pyruvate Kinase; Pyruvate kinase PKM (Homo sapiens), P14618; purified PKM2, Kinase-Glo ATP luminescence, activation; response scale: 0% is enzyme alone, no compound; Potency, µM (highest dose often 57.5 µM), inactives show at the highest dose activation, hits mostly activators; actives 0.34% (n = 260,000); AID 1631, 2009; note: potency is the fitted concentration of half-maximal effect; % is set by controls: 0 for no effect and ±100 for the full control effect; nearly all actives have a fitted effect of over 55% in size
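ATP formation by purified human PK-M2, quantified via coupled luciferase luminescence after 1 h at room temperature with 0.1 mM ADP and 0.5 mM PEP final.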
IDH1 R132H inh: qHTS for Inhibitors of mutant isocitrate dehydrogenase 1 (IDH1): qHTS | IDH1-R132H enzyme, NADPH consumption, diaphorase/resazurin fluorescence | Isocitrate dehydrogenase [NADP] cytoplasmic (Homo sapiens), O75874 | AID 602179, 2012 | actives 0.093% (n = 390,000) | Potency, µM (titrated, usually from 76.6 µM), inactives show at the highest dose activity change, negative = inhibition, hits mostly inhibitors; note: potency is the fitted concentration of half-maximal effect; % is set by controls: 0 for no effect and ±100 for the full control effect; nearly all actives have a fitted effect of over 65% in size
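IDH1-R132H (0.5 ug/mL dispensed) in pH 7.5 Tris buffer was preincubated 30 min with compound, then given a substrate mix of 0.016 mM NADPH and 2 mM alpha-KG for 80 min at room temperature; remaining NADPH was read by diaphorase/resazurin fluorescence.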
TrxR1 substrate: qHTS Assay for Substrates of Mammalian Selenoprotein Thioredoxin Reductase 1 (TrxR1): qHTS. purified TrxR1 substrate turnover, NADPH consumption readout. Potency, µM (titrated, usually from 114 µM), for the others: at the highest dose activity change, negative = substrate turnover. actives 0.01% (n = 390,000); note: potency is the fitted concentration of half-maximal effect; % is set by controls: 0 for no effect and ±100 for the full control effect; nearly all actives have a fitted effect of over 50% in size
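Rat TrxR1, dispensed at 90 nM, was prereduced with 400 uM NADPH (final) for 5 min at ~22 deg C, then incubated with compound 15 min before 400 uM selenite. A first-read NADPH fluorescence drop versus no-compound background flagged substrates.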
rTrxR1 inhibitor: qHTS Assay for Inhibitors of Mammalian Selenoprotein Thioredoxin Reductase 1 (TrxR1): qHTS; Thioredoxin reductase 1, cytoplasmic (Rattus norvegicus), O89049; recombinant rTrxR1, NADPH fluorescence consumption, selenite substrate; Potency, µM (titrated, usually from 114 µM), inactives show at the highest dose activity change, negative = inhibition, hits mostly inhibitors; actives 1% (n = 390,000); AID 588453, 2011; note: potency is the fitted concentration of half-maximal effect; % is set by controls: 0 for no effect and ±100 for the full control effect; nearly all actives have a fitted effect of over 65% in size
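Rat TrxR1 (90 nM in the dispensed reagent) was pre-reduced with 400 uM NADPH for 5 min at room temperature, then incubated with compound for 15 min. After 400 uM selenite was added, NADPH fluorescence (Ex 340/Em 450 nm) was followed for 8 min.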
Anesthetic bind: qHTS Assay for Identification of Novel General Anesthetics; Ferritin light chain (Equus caballus), P02791; apoferritin/1-aminoanthracene competitive binding, fluorescence; Potency, µM (series often up to 77.5 µM), for inactives: at the highest dose activity change, negative = displacement, actives largely listed as inhibitors; actives 0.074% (n = 350,000); note: potency is the fitted concentration of half-maximal effect; % is set by controls: 0 for no effect and ±100 for the full control effect; nearly all actives have a fitted effect of over 20% in size
Target sequence (P02791 2-175 limits assumed): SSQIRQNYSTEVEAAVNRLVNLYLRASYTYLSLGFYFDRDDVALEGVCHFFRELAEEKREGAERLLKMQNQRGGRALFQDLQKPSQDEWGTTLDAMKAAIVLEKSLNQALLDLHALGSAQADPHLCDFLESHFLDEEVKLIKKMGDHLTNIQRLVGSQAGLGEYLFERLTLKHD
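10 uM apoferritin + 50% sat. 1-AMA, PBS; cpd 10 min RT; Ex380/Em535 endpoint; normalized to free probe vs complex; 4-param Hill fit; propofol titration as pos. ctrl.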
Resorufin autofl: qHTS for Inhibitors of mutant isocitrate dehydrogenase 1 (IDH1): Cherrypicks Autofluorescence Interference; shares compounds with IDH1 R132H inh; Resorufin detection reagent fluorescence interference, cell-free; inhibition of signal, % at 51.2 µM; 750 tested, under 10 active;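 note: 0% = wells with normal resorufin and full inhibition = wells lacking resorufin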
IDH1 WT: qHTS for Inhibitors of mutant isocitrate dehydrogenase 1 (IDH1): Cherrypicks in WT IDH1; shares compounds with IDH1 R132H inh; WT IDH1 enzyme, NADPH diaphorase/resazurin fluorescence; Potency, µM (highest dose often 115 µM), for inactives: at the highest dose activity change, negative = inhibition, hits mostly inhibitors; actives 9% (n = 750);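 note: potency is the fitted concentration of half-maximal effect; 0% = full WT IDH1 enzyme control and full inhibition = no enzyme wells; nearly all actives have a fitted effect of over 55% in size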
Target sequence (O75874 whole entry, looked up): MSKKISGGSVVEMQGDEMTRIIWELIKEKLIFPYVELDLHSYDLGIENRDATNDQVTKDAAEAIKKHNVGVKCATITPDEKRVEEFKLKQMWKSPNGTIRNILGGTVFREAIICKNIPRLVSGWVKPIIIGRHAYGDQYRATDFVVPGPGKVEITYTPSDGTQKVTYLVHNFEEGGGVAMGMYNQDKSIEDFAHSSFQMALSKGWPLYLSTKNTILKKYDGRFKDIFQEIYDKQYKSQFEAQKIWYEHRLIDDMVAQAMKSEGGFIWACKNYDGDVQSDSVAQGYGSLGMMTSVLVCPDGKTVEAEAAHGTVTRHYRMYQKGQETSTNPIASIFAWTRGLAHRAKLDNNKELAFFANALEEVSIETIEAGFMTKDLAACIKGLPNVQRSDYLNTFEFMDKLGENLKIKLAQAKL
mIDH1 confirm: qHTS for Inhibitors of mutant isocitrate dehydrogenase 1 (IDH1): Confirmation of Cherrypicks; IDH1 R132H enzyme, NADPH diaphorase/resazurin fluorescence; shares compounds with IDH1 R132H inh; actives 83% (n = 750); AID 624002, 2012; Potency, µM (series often up to 76.6 µM), for inactives: top-dose activity change, negative = inhibition, usual class: inhibitors; note: potency is the fitted concentration of half-maximal effect; nearly all actives have a fitted effect of over 50% in size
* marks the source's active call; other numbers are inactive results; ? = inconclusive; · = no result given; [ ] = remark or other dose. Rows were chosen to be rich in hits. Some 1.3% of all compounds tested hit in one or more screens of this group. Calls come from the whole dose curve; as a rule, active = well fitted curve in the direction sought with a large enough effect; inconclusive = small, poorly fitted or top-dose-only effect, or another doubt; inactive = no such curve, though single readings can be large; an effect the other way counts as inactive or inconclusive.

SMILES | GALK inhibitor | PKM2 act | IDH1 R132H inh | TrxR1 substrate | rTrxR1 inhibitor | Anesthetic bind | Resorufin autofl | IDH1 WT | mIDH1 confirm
O=C(NC1CCCC1)C(c1ccccc1)N(C(=O)c1csnn1)c1ccccc1F (configuration not stated) | 6.6% | · | ? | -12.5% | -17.7% | -1.6% | -6.5 | -2.1% | 25.1µM*
O=C(Cn1ncc2c(=O)oc3ccccc3c21)Nc1cc(F)ccc1F | · | · | 20.5% | -2.8% | -5.2% | 20.4% | · | · | ·
C#CC(=O)N(c1cc(OC)ccc1OC)C(C(=O)NC1CCCC1)c1cccs1 (configuration not stated) | -2.0% | 3.2% | ? | -2.2% | 1µM* | -18.6% | -6.9 | 11.4% | 44.7µM*
COc1cccc(Cn2c(=O)n(-c3cccc(Cl)c3C)c(=O)c3c4c(sc32)CN(C(C)=O)CC4)c1 | · | · | 35.5µM* | 3.7%[57.1 µM] | 15.5%[57.1 µM] | -8.0% | 0.7 | 20µM* | 25.1µM*
Cc1cc[n+](C2CCCCC2)c2ccccc12 | · | · | · | -0.9% | 8.7% | · | · | · | ·
CCOc1cccc(N(C(=O)C2COc3ccccc3O2)C(C(=O)NC2CCCCC2)c2ccc(O)cc2)c1 (configuration not stated) | 2.3% | -1.9% | ? | -5.7% | -2.3% | 5.7% | 5.5 | 10.0% | 5.62µM*
CNC(=O)/C(C#N)=C/c1c(N(Cc2ccccc2)Cc2ccccc2)nc2ccccn2c1=O | 0.6% | -10.9% | 52.1µM* | -2.4% | -4.4% | -4.8% | -6.0 | -1.1% | 25.1µM*
O=C(NC1CCCCC1)C(c1ccc(Cl)cc1)N(C(=O)c1cnccn1)c1ccc2c(c1)OCO2 (configuration not stated) | -0.1% | 5.6% | ? | 5.7% | 17.5% | -1.9% | -7.2 | -10.6% | ?
Cc1cc(C)c(-c2n[nH]c3c2C(c2ccccc2F)N(Cc2ccco2)C3=O)c(O)c1 (configuration not stated) | · | · | ? | -1.1% | -1.2% | ? | -7.8 | 7.0% | ?
COc1cc2c(-c3ccccc3Cl)nc3c(c(C)nn3-c3ccccc3)c2cc1OC | · | · | ? | 29.6% | 13.1% | 343.9% | -1.8 | 0.4% | 5.01µM*
Cc1cc(NC(=O)CCC(=O)N(c2ccccc2)C(C(=O)NC2CCCCC2)c2cccs2)no1 (configuration not stated) | 0.2% | -1.1% | ? | 5.5% | 17.9% | -19.4% | 0.3 | -4.5% | 15.8µM*
O=C(Nc1ccccc1)N(Cc1cccc(Cl)c1)c1ccccn1 | · | · | -0.7% | 5.9% | 23.9% | -2.5% | · | · | ·
CC(C)CCNC(=O)C(c1ccc(O)cc1)N(C(=O)C1COc2ccccc2O1)c1cccc(O)c1 (configuration not stated) | 3.4% | 0.5% | ? | 8.2%[11.4 µM] | 15.1%[11.4 µM] | -18.3% | 6.2 | 13.7% | ?
